Screen size: about 5,500 compounds; about 2,000 (36%) were called active. Roughly 18% stayed inconclusive and do not appear here. Rule as the data show it: active = normalized growth mostly below about 0.91 (no sharp cut-off); inconclusive = no clear call, values can overlap the other calls; inactive = mostly above about 0.92. Some of the results follow.
Test: chemical genetic growth profiling, strain panel (AID 1159580);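 also: tested at 20 µM; growth read once vehicle control cultures reached saturation at 30 °C; 1 = growth at the plate median or of vehicle wells; lower values mean less growth of the strain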
Conditions: growth OD

Measured: normalized growth

CNC(=O)CSP(=S)(OC)OC
inactive: S. cerevisiae deletion strains, locus YJR075W, strain HOC1, hits give low values 1.02 | S. cerevisiae deletion strains, locus YKL009W, strain mrt4, hits give low values 1 | S. cerevisiae deletion strains, locus YKL068W, hits give low values 1.01 | S. cerevisiae deletion strains, locus YKL085W, strain MDH1 (second series), hits give low values 1.01 | S. cerevisiae deletion strains, locus YKL085W, strain MDH1, hits give low values 1.01 | S. cerevisiae deletion strains, locus YKL160W, strain elf1, hits give low values 1.01 | S. cerevisiae deletion strains, locus YKL190W, strain CNB1, hits give low values 0.979 | S. cerevisiae deletion strains, locus YKR001C, strain vps1, hits give low values 1.02 | S. cerevisiae deletion strains, locus YKR026C, strain gcn3, hits give low values 1.01 | S. cerevisiae deletion strains, locus YKR091W, strain srl3, hits give low values 1.02 | S. cerevisiae deletion strains, locus YLL001W, strain dnm1, hits give low values 1.01 | S. cerevisiae deletion strains, locus YLL026W, hits give low values 1.02 | S. cerevisiae deletion strains, locus YLL041C, strain sdh2, hits give low values 1.03 | S. cerevisiae deletion strains, locus YLR027C, strain aat2, hits give low values 1.01 | S. cerevisiae deletion strains, locus YLR039C, strain RIC1, hits give low values 0.993 | S. cerevisiae deletion strains, locus YLR058C, strain SHM2, hits give low values 1.01 | S. cerevisiae deletion strains, locus YLR102C, strain apc9, hits give low values 1.02 | S. cerevisiae deletion strains, locus YLR113W, strain HOG1, hits give low values 0.997 | S. cerevisiae deletion strains, locus YLR221C, strain rsa3, hits give low values 1.03 | S. cerevisiae deletion strains, locus YLR258W, strain gsy2, hits give low values 1.03 | S. cerevisiae deletion strains, locus YLR262C, strain YPT6 (second series), hits give low values 1.05 | S. cerevisiae deletion strains, locus YLR262C, strain YPT6, hits give low values 0.999 | S. cerevisiae deletion strains, locus YLR268W, strain sec22, hits give low values 1.01 | S. cerevisiae deletion strains, locus YLR320W, strain mms22, hits give low values 1.02 | S. cerevisiae deletion strains, locus YLR330W, strain CHS5, hits give low values 1.01 | S. cerevisiae deletion strains, locus YLR342W, strain FKS1 (second series), hits give low values 1.04 | S. cerevisiae deletion strains, locus YLR342W, strain FKS1, hits give low values 1.02 | S. cerevisiae deletion strains, locus YLR357W, strain rsc2, hits give low values 0.986 | S. cerevisiae deletion strains, locus YLR370C, strain arc18, hits give low values 1.03 | S. cerevisiae deletion strains, locus YLR371W, strain rom2, hits give low values 1.02 | S. cerevisiae deletion strains, locus YLR384C, strain iki3, hits give low values 1.04 | S. cerevisiae deletion strains, locus YLR418C, strain cdc73, hits give low values 1.01 | S. cerevisiae deletion strains, locus YML016C, strain PPZ1, hits give low values 1 | S. cerevisiae deletion strains, locus YML032C, strain rad52, hits give low values 1.03 | S. cerevisiae deletion strains, locus YML120C, strain ndi1, hits give low values 1.02 | S. cerevisiae deletion strains, locus YML124C, strain tub3, hits give low values 1.02 | S. cerevisiae deletion strains, locus YMR058W, strain fet3, hits give low values 1.01 | S. cerevisiae deletion strains, locus YMR078C, strain ctf18, hits give low values 1.02 | S. cerevisiae deletion strains, locus YMR125W, strain sto1, hits give low values 1.02 | S. cerevisiae deletion strains, locus YMR129W, hits give low values 1.01 | S. cerevisiae deletion strains, locus YMR205C, strain PFK2, hits give low values 1.01 | S. cerevisiae deletion strains, locus YMR223W, strain ubp8, hits give low values 1.02 | S. cerevisiae deletion strains, locus YMR231W, strain pep5, hits give low values 1.01 | S. cerevisiae deletion strains, locus YMR263W, strain SAP30, hits give low values 1.02 | S. cerevisiae deletion strains, locus YMR307W, strain GAS1, hits give low values 1.03 | S. cerevisiae deletion strains, locus YNL067W, strain RPL9B, hits give low values 1.01 | S. cerevisiae deletion strains, locus YNL071W, strain lat1, hits give low values 1 | S. cerevisiae deletion strains, locus YNL128W, strain TEP1, hits give low values 1.01 | S. cerevisiae deletion strains, locus YNL153C, strain GIM3, hits give low values 1.01 | S. cerevisiae deletion strains, locus YNL183C, strain NPR1, hits give low values 0.982 | S. cerevisiae deletion strains, locus YNL209W, strain ssb2, hits give low values 0.999 | S. cerevisiae deletion strains, locus YNL233W, strain BNI4, hits give low values 0.991 | S. cerevisiae deletion strains, locus YNL248C, strain rpa49, hits give low values 1.02 | S. cerevisiae deletion strains, locus YNL250W, strain rad50, hits give low values 1.02 | S. cerevisiae deletion strains, locus YNL271C, strain bni1, hits give low values 1.02 | S. cerevisiae deletion strains, locus YNL298W, strain CLA4, hits give low values 1.02 | S. cerevisiae deletion strains, locus YNL307C, strain MCK1, hits give low values 1.04 | S. cerevisiae deletion strains, locus YNL322C, strain KRE1 (second series), hits give low values 1 | S. cerevisiae deletion strains, locus YNL322C, strain KRE1, hits give low values 1.01 | S. cerevisiae deletion strains, locus YNR049C, strain mso1, hits give low values 1.02 | S. cerevisiae deletion strains, locus YNR052C, strain pop2, hits give low values 1.02 | S. cerevisiae deletion strains, locus YOL006C, strain TOP1, hits give low values 1.05 | S. cerevisiae deletion strains, locus YOL012C, strain htz1 1.12 | S. cerevisiae deletion strains, locus YOL147C, strain pex11, hits give low values 1.01 | S. cerevisiae deletion strains, locus YOR001W, strain rrp6, hits give low values 1.02 | S. cerevisiae deletion strains, locus YOR061W, strain CKA2, hits give low values 1.01 | S. cerevisiae deletion strains, locus YOR069W, strain VPS5, hits give low values 1 | S. cerevisiae deletion strains, locus YOR070C, strain gyp1, hits give low values 1.02 | S. cerevisiae deletion strains, locus YOR080W, strain dia2, hits give low values 1.02 | S. cerevisiae deletion strains, locus YOR083W, strain WHI5, hits give low values 1.01 | S. cerevisiae deletion strains, locus YOR106W, strain vam3, hits give low values 1.01 | S. cerevisiae deletion strains, locus YOR136W, strain idh2, hits give low values 1.01 | S. cerevisiae deletion strains, locus YOR144C, strain elg1, hits give low values 1.02 | S. cerevisiae deletion strains, locus YOR184W, strain ser1, hits give low values 1.04 | S. cerevisiae deletion strains, locus YOR231W, strain MKK1, hits give low values 1.04 | S. cerevisiae deletion strains, locus YOR265W, strain rbl2, hits give low values 1.03 | S. cerevisiae deletion strains, locus YOR270C, strain vph1, hits give low values 1.05 | S. cerevisiae deletion strains, locus YOR290C, strain snf2, hits give low values 1.03 | S. cerevisiae deletion strains, locus YOR316C, strain cot1, hits give low values 1.03 | S. cerevisiae deletion strains, locus YPL051W, strain arl3, hits give low values 1.01 | S. cerevisiae deletion strains, locus YPL055C, strain LGE1, hits give low values 1 | S. cerevisiae deletion strains, locus YPL078C, strain atp4, hits give low values 1.01 | S. cerevisiae deletion strains, locus YPL106C, strain sse1, hits give low values 1 | S. cerevisiae deletion strains, locus YPL240C, strain hsp82, hits give low values 1.02 | S. cerevisiae deletion strains, locus YPL241C, strain CIN2, hits give low values 1.02 | S. cerevisiae deletion strains, locus YPL256C, strain CLN2, hits give low values 1.05 | S. cerevisiae deletion strains, locus YPR119W, strain clb2, hits give low values 1.02 | S. cerevisiae deletion strains, locus YPR141C, strain kar3, hits give low values 1.02 | S. cerevisiae deletion strains, locus YPR163C, strain tif3, hits give low values 1.02 | S. cerevisiae deletion strains, locus YPR167C, strain met16, hits give low values 1.02 | S. cerevisiae deletion strains, strain wtn01, hits give low values 1.02 | S. cerevisiae strains, strain wild type, hits give low values 1.02

— PubChem BioAssay AID1159580 (chemical genetic matrix, 2015)
